The source of these data is publication PMC11006913.

The target of the assay is PITX2 (Homo sapiens, UniProt Q99697 72-157). The experiment in a line: PBM; 200 nM protein, PBS. As to conditions: dsDNA, one strand shown.
In the case of GCACGCCA, the binding signal was 7.9 upbm affinity estimate (log intensity, higher = more binding, comparable within an allelic series).

Take CATGTTCG: the binding signal was 8.09 upbm affinity estimate (log intensity, higher = more binding, comparable within an allelic series).

Regarding GAAGGTCA, the binding signal is 7.87 upbm affinity estimate (log intensity, higher = more binding, comparable within an allelic series).

As for CTGTCGAC, the binding signal was 7.99 upbm affinity estimate (log intensity, higher = more binding, comparable within an allelic series).

ACAGGGTG: the binding signal is 7.94 upbm affinity estimate (log intensity, higher = more binding, comparable within an allelic series).

Consider GCGCTGCA, for which the binding signal was 8.03 upbm affinity estimate (log intensity, higher = more binding, comparable within an allelic series).

In the case of AGATTTAT, the binding signal was 11 upbm affinity estimate (log intensity, higher = more binding, comparable within an allelic series).

Consider ACGTTCTG, for which the binding signal is 8.19 upbm affinity estimate (log intensity, higher = more binding, comparable within an allelic series).

With GGATTTAC, the binding signal is 12.3 upbm affinity estimate (log intensity, higher = more binding, comparable within an allelic series).

In the case of GGATTTAA, the binding signal was 12.5 upbm affinity estimate (log intensity, higher = more binding, comparable within an allelic series).

In the case of GCGCTTAA, the binding signal was 11.1 upbm affinity estimate (log intensity, higher = more binding, comparable within an allelic series).

As to GCTTAGAA, the binding signal is 10.2 upbm affinity estimate (log intensity, higher = more binding, comparable within an allelic series).

GAGATATC: the binding signal is 8.8 upbm affinity estimate (log intensity, higher = more binding, comparable within an allelic series).

For GGATCCTA, the binding signal is 9.17 upbm affinity estimate (log intensity, higher = more binding, comparable within an allelic series).

Regarding TCTTGGCA, the binding signal was 7.96 upbm affinity estimate (log intensity, higher = more binding, comparable within an allelic series).

As for CGGAATCC, the binding signal was 10.1 upbm affinity estimate (log intensity, higher = more binding, comparable within an allelic series).

ATCTAATG: the binding signal is 9.77 upbm affinity estimate (log intensity, higher = more binding, comparable within an allelic series).

Turning to ACGTGTCC, the binding signal was 8.04 upbm affinity estimate (log intensity, higher = more binding, comparable within an allelic series).

In the case of CACTCGCA, the binding signal is 8.08 upbm affinity estimate (log intensity, higher = more binding, comparable within an allelic series).

As to CGCCAGCA, the binding signal is 8 upbm affinity estimate (log intensity, higher = more binding, comparable within an allelic series).

As for GGCTTAAA, the binding signal was 12.3 upbm affinity estimate (log intensity, higher = more binding, comparable within an allelic series).

With GCGGCGCC, the binding signal is 7.97 upbm affinity estimate (log intensity, higher = more binding, comparable within an allelic series).

On to ACTGGTGC, for which the binding signal was 7.7 upbm affinity estimate (log intensity, higher = more binding, comparable within an allelic series).

Take AAGCTTAG: the binding signal is 11.4 upbm affinity estimate (log intensity, higher = more binding, comparable within an allelic series).

For the sequence AGGCGTCC, the binding signal is 7.84 upbm affinity estimate (log intensity, higher = more binding, comparable within an allelic series).

As to GACAACGC, the binding signal was 7.92 upbm affinity estimate (log intensity, higher = more binding, comparable within an allelic series).

Consider CTAAATCC, for which the binding signal was 12.4 upbm affinity estimate (log intensity, higher = more binding, comparable within an allelic series).

With AAATCTCC, the binding signal is 10.8 upbm affinity estimate (log intensity, higher = more binding, comparable within an allelic series).

In the case of AAGGGATT, the binding signal is 11.6 upbm affinity estimate (log intensity, higher = more binding, comparable within an allelic series).

Regarding GGATACTA, the binding signal was 9.25 upbm affinity estimate (log intensity, higher = more binding, comparable within an allelic series).

For GATGAGCC, the binding signal was 9.56 upbm affinity estimate (log intensity, higher = more binding, comparable within an allelic series).

Consider CACCGGGC, for which the binding signal is 7.98 upbm affinity estimate (log intensity, higher = more binding, comparable within an allelic series).

Consider CGACGTCA, for which the binding signal is 8.05 upbm affinity estimate (log intensity, higher = more binding, comparable within an allelic series).

GAGTGCGC: the binding signal was 7.98 upbm affinity estimate (log intensity, higher = more binding, comparable within an allelic series).

With AATTCCAC, the binding signal was 9.99 upbm affinity estimate (log intensity, higher = more binding, comparable within an allelic series).

ATCCTTAC: the binding signal is 9.47 upbm affinity estimate (log intensity, higher = more binding, comparable within an allelic series).

With CAGTTTCA, the binding signal was 7.95 upbm affinity estimate (log intensity, higher = more binding, comparable within an allelic series).

On to CCTACCAG, for which the binding signal was 8.01 upbm affinity estimate (log intensity, higher = more binding, comparable within an allelic series).

Take GGAGGAAC: the binding signal is 8.06 upbm affinity estimate (log intensity, higher = more binding, comparable within an allelic series).

Turning to CCTGCTTA, the binding signal was 10.3 upbm affinity estimate (log intensity, higher = more binding, comparable within an allelic series).
